According to PubChem BioAssay AID1159569 (Broad Institute, 2015):
Potency and affinity values are given separately. Records with an inconclusive call do not appear. Activity calls are given as the source filed them. How the calls were made is not given here.

Test: toxicity to human HepG2 hepatoma cells – cell-based, plate reader, dry powder samples, cytotoxicity control, dose response (AID 1159569)
Settings: HepG2 cytotoxicity counterscreen; series mostly up to 50 µM; activity change, negative = cytotoxicity: at the top concentration

SMILES	activity change, negative = cytotoxicity
COc1ccc2c3c(n(C)c2c1)[C@@H](CO)N(C(=O)C1CCCC1)CC31CCN(C(=O)Nc2cccc(F)c2)CC1	-32.3% (inactive)
C[C@H](CO)N1C[C@H](C)[C@H](CN(C)CC2CC2)Oc2ccc(NC(=O)Nc3ccccc3)cc2CC1=O	-18.3% (inactive)
COc1ccc(NC(=O)N2CCCCN3[C@H](CO)[C@H](c4ccc(C#Cc5ccccn5)cc4)[C@@H]3C2)cc1	-9.61% (inactive)
C/C=C/c1ccc2c(c1)[C@H]1[C@H](CCN1C(=O)c1ccc(F)cc1)[C@H](CO)N2	-28.2% (inactive)
CCCNC(=O)Nc1ccc2c(c1)OC[C@@H](C)N(Cc1ccccc1)C[C@@H](C)[C@H](OC)CN(C)C2=O	-20.7% (inactive)
COc1ccc2c3c([nH]c2c1)[C@H](CO)N(C(=O)C1CCOCC1)CC31CCN(Cc2nccs2)CC1	-3.5% (inactive)
COc1ccccc1S(=O)(=O)N(C)C[C@H]1Oc2cc(/C=C/c3ccccc3)ccc2S(=O)(=O)N([C@H](C)CO)C[C@@H]1C	-6.95% (inactive)
C/C=C/c1ccc([C@H]2[C@@H](C#N)N(C(=O)NC3CCCC3)[C@@H]2CO)cc1	-33.3% [at 56 µM] (inactive)
COc1ccc2c3c(n(C)c2c1)[C@@H](CO)N(C(=O)c1ccccc1)CC31CCN(C(=O)c2ccccc2)CC1	-16.1% (inactive)
CCCc1cn(CC[C@@H]2CC[C@H](NS(=O)(=O)c3ccc(-c4ccccc4)cc3)[C@H](CO)O2)nn1	-45.1% (inactive)
C[C@@H]1CN([C@@H](C)CO)C(=O)c2cccc(NC(=O)c3nc4ccccc4s3)c2O[C@H]1CN(C)C(=O)Nc1ccc2c(c1)OCO2	-8.51% (inactive)
O=C(Nc1ccccc1F)N1CCCCN2[C@@H](CO)[C@H](c3ccc(C#Cc4cccnc4)cc3)[C@@H]2C1	-29.5% (inactive)
COc1ccc2c3c(n(C)c2c1)[C@@H](CO)N(C(=O)C1CCCC1)CC31CN(C(=O)Nc2cccc(F)c2)C1	-13.8% (inactive)
CCc1csc(N2[C@H](C#N)[C@H](c3ccccc3-c3ccc(F)cc3)[C@H]2CO)n1	-23.6% (inactive)
COc1ccc(C#Cc2ccc3c(c2)[C@H]2[C@H](CCN2C(=O)C2CCCC2)[C@@H](CO)N3)cc1	-20.4% (inactive)
C[C@H]1CN([C@@H](C)CO)C(=O)c2cc(NC(=O)Nc3ccc(C(F)(F)F)cc3)ccc2O[C@@H]1CN(C)C(=O)Nc1cccc2ccccc12	2.11% (inactive)

SMILES	activity change, negative = cytotoxicity
COc1ccc2c3c([nH]c2c1)[C@H](CO)N(C(=O)C1CCCCC1)CC31CCN(Cc2nccs2)CC1	0.429% (inactive)
COc1ccc(-c2ccccc2[C@H]2[C@@H](C#N)N(C(=O)NC(C)C)[C@H]2CO)cc1	-17.9% (inactive)
COc1ccc(-c2ccc([C@H]3[C@H](C#N)N(C(=O)c4cccc(F)c4)[C@H]3CO)cc2)cc1	-21.9% (inactive)
O=C(C1CCCC1)N1CC(=O)N2[C@H](CO)[C@H](c3ccc(-c4cccnc4)cc3)[C@H]2C1	-11.9% (inactive)
COc1ccccc1S(=O)(=O)N(C)C[C@@H]1OCc2ccccc2-c2c(n(C)c3ccccc23)C(=O)N([C@@H](C)CO)C[C@@H]1C	-23.5% (inactive)
Cc1nc(N2[C@H](CO)[C@H](c3ccccc3)[C@H]2CNCC2CCCC2)sc1C	-35.8% (inactive)
CO[C@@H]1CN(C)C(=O)c2ccc(NC(=O)c3ccc4c(c3)OCO4)cc2OC[C@@H](C)N(Cc2ccc3c(c2)OCO3)C[C@H]1C	-20.4% (inactive)
C[C@H]1CN([C@@H](C)CO)C(=O)c2c(c3ccccc3n2C)-c2ccccc2CO[C@@H]1CN(C)C(=O)Nc1cccc(C(F)(F)F)c1	-53.7% (inactive)
C[C@@H]1CN([C@@H](C)CO)C(=O)c2cccc(NC(=O)C3CC3)c2O[C@@H]1CN(C)C(=O)Nc1ccc(C(F)(F)F)cc1	-8.27% (inactive)
COc1ccc2c3c(n(C)c2c1)[C@@H](CO)N(C(=O)C1CC1)CC31CCN(C(=O)Nc2cccc(F)c2)CC1	-11.9% (inactive)
COc1ccc(C#Cc2ccc3c(c2)O[C@@H](CN(C)S(=O)(=O)c2ccccc2F)[C@@H](C)CN([C@H](C)CO)S3(=O)=O)cc1	-4.47% (inactive)
CC(C)CNC[C@@H]1[C@@H](c2ccccc2)[C@@H](CO)N1Cc1ccc(F)cc1	-28% (inactive)
COc1cccc(CN2CC3(CCN(Cc4ccccn4)CC3)c3c([nH]c4cc(OC)ccc34)[C@@H]2CO)c1	-31% (inactive)
CCCC(=O)Nc1ccc2c(c1)OC[C@@H](C)N(Cc1ccccc1F)C[C@@H](C)[C@H](OC)CN(C)C2=O	-6.21% (inactive)
C[C@H](CO)N1C[C@H](C)[C@@H](CN(C)C(=O)Nc2cccc3ccccc23)Oc2ccc(NC(=O)Nc3ccc(C(F)(F)F)cc3)cc2C1=O	-10.9% (inactive)
